# From PubChem BioAssay AID1259343 (VanderVen Lab, College of Veterinary Medicine, Cornell …, 2017)
# Several values for one entry are separate records, joined by “and”; a condition that tells them apart may be missing. Equal entries are not always repeated. The whole screen tested about 6,200 compounds, of which about 2,900 (47%) were called active. Cut-off read from the data, not from the text of the source: active = inhibition above about 50%; inactive = the rest. The set was probably picked from earlier hits. The list shows a part of the results. Some compounds were tested as several samples or in several runs, with calls that do not always agree.
# Assay: Mycobacterium tuberculosis growth inhibition, primary screen (AID 1259343)
# Conditions: inhibition: at 10 µM, stronger effect = higher value; outcome: 10 uM
row,Structure (SMILES),inhibition
1,O=C(Nc1ccc(Oc2ccccc2F)cc1)C1CCN(C2Cc3ccccc3C2)CC1,91.6% (active)
2,CC(C)(C)C1CCC(=NNc2ccc([N+](=O)[O-])cc2)CC1 (configuration not stated),-18.8% (inactive)
3,Cc1cccc(CNC(=O)c2ccc(-c3ccc(Oc4ccccc4)cc3)s2)c1,82.4% (active)
4,CCOc1ccc2oc(C(=O)NC(C)(C)CC)c(C)c2c1,64% (active)
5,CCN(CC)c1ncnc2c1cnn2Cc1ccc(Cl)cc1,34.4% (inactive)
6,O=C(NCC1CCCCO1)c1cc(COc2c(F)cccc2F)on1 (configuration not stated),65.1% (active)
7,COc1ccc(C2N=C(c3ccccc3C)NO2)cc1O (configuration not stated),inactive
8,CNC(=S)Nc1ccc(N2CCOCC2)cc1,101% (active)
9,O=C(OCC1CC2CCC1C2)C(c1ccccc1)n1cccn1 (configuration not stated),92.2% (active)
10,COc1ccccc1OS(=O)(=O)CCS(=O)(=O)c1ccc(Cl)cc1,33.8% (inactive)
11,Cn1c(=O)oc2cc(NC(=O)C3CCCC(C(F)(F)F)C3)ccc21 (configuration not stated),-34.1% (inactive)
12,COc1cc(C=C2SC(=S)NC2=O)cc(Br)c1O,90% (active)
13,CCCOC1CCCN(Cc2nc(-c3cccc(Cl)c3)no2)C1 (configuration not stated),68.8% (active)
14,CC(C)c1cc(C(=O)N2CCCC(C(=O)Nc3cccc(-c4ccc(F)cc4)c3)C2)on1 (configuration not stated),83.1% (active)
15,COCC(C)NC(=O)CCc1nnc(CCC2CCCCC2)o1 (configuration not stated),inactive
16,COc1ccc(Cl)cc1CN(C)C(=O)Nc1ccc(F)cc1F,-16.8% (inactive)
17,Fc1ccc(-c2csc(SCc3nnc(-c4ccc(F)cc4)o3)n2)cc1,69.3% (active)
18,FC(F)(F)c1ccc2c(c1)Oc1sc(Cl)cc1NC2=S,92% (active)
19,Cc1cc(NC(=O)CNCc2csc(-c3cnccn3)n2)ccc1Cl,77.5% (active)
20,CCCC(=O)OCC(=O)Nc1ccc2ccccc2c1,33.2% (inactive)
21,COC(=O)c1ccc(Nc2ccc(OCC3CCCO3)cc2)nn1 (configuration not stated),93.6% (active)
22,CCOc1cc(C=Nn2c(C)csc2=NC(C)C)ccc1O,18.4% (inactive)
23,CNC(=O)NC(=O)C(C)Sc1nnc(Nc2ccc(C)cc2)s1 (configuration not stated),54.2% (active)
24,COc1ccc(-c2noc(CN3CCC(O)(c4cccc(C(F)(F)F)c4)CC3)n2)cc1,56.9% (active)
25,CC(C)Oc1ccc(C(=O)Nc2ccc3c(c2)oc(=O)n3C)cn1,92.7% (active)
26,COc1ccc(NC(=O)c2ccc(=O)n(C)c2)cc1Br,2.47% (inactive)

row,Structure (SMILES),inhibition
1,Brc1ccccc1OCc1cnn(-c2ccccc2)n1,21.9% (inactive)
2,CCC(C)[n+]1c(C)cc(C=C2Sc3ccccc3N2CC)cc1C (configuration not stated),84.5% (active)
3,N#Cc1c(F)cccc1Oc1ccc(C(=O)O)cc1,39.2% (inactive)
4,c1cc(NC2CCCCCCC2)cc(-n2ccnc2)c1,56% (active)
5,CC1Cc2ccccc2N1Cc1cccc(C(N)=O)c1 (configuration not stated),25.1% (inactive)
6,COc1cccc(-c2cc3c(Nc4ccc5c(c4)OCCO5)nccc3n2C)c1,61.1% (active)
7,CC(C)(C)C1CCc2sc(C(=O)O)cc2C1 (configuration not stated),-46.9% (inactive)
8,N#CC1(NC(=O)c2ccc(-c3nc(C4CC4)no3)cc2)CCSC1 (configuration not stated),80.6% (active)
9,CC(C)c1cc2c(c(O)c1O)[C@@]1(C(=O)O)CCCC(C)(C)C1CC2 (some centres not stated),48.2% (inactive)
10,Cc1ccc(C2CC2C(=O)Nc2nc(C)c(SCC#N)s2)s1 (configuration not stated),39.7% (inactive)
11,O=C(C=Cc1cccs1)NCc1ccc2c(c1)OCO2,-6.77% (inactive)
12,CCn1c(SCC(=O)c2cc(C)ccc2C)nnc1-c1ccco1,52.6% (active)
13,CCCCCCCCN=C1NC(=O)CS1,95.8% (active)
14,CCCC(C)NC(=O)c1cc(Cl)c[nH]1 (configuration not stated),10.3% (inactive)
15,CCc1ccc(N2C(=O)C3N=NN(Cc4ccccc4C)C3C2=O)cc1 (configuration not stated),76.5% (active)
16,CNC(=O)c1cccc(N2CCC(c3ccccc3OC)C2)n1 (configuration not stated),20.6% (inactive)
17,Cc1n[nH]c(C)c1CCCCCCOc1ccc(F)cc1,87.3% (active)
18,C=CCOc1ccc(C=C2N=C(c3ccccc3I)OC2=O)cc1OC,-4.12% (inactive)
19,Cc1ccc(CN(C)C(=O)c2cc(Br)c[nH]2)o1,44.1% (inactive)
20,Cn1ccsc1=NC(=O)CCN1c2ccccc2Sc2ccccc21,-5.61% (inactive)
21,Clc1ccc2nc(NN=Cc3ccccn3)nc(-c3ccccc3)c2c1,92.1% (active)
22,Cc1cc(C(=O)Nc2ccc(OC(F)F)c(Cl)c2)on1,91.1% (active)
23,CCCc1cc(=O)[nH]c(-n2nc(C)cc2NC(=O)C2CC2)n1,101% (active)
24,Cc1cc(-c2n[nH]c(=S)o2)c(C)n1-c1ccccc1,70.3% (active)
25,Cc1ccc(OCc2cc(C(=O)NCc3cc4ccccc4[nH]3)no2)cc1C,24.7% (inactive)
26,CSc1nc2ccc(N=Cc3ccc4ncccc4c3)cc2s1,-22.5% (inactive)

row,Structure (SMILES),inhibition
1,CC(=NNc1ccc(C(F)(F)F)cn1)c1ccc2c(c1)Nc1ccccc1S2,-55.5% (inactive)
2,Cc1ccc(SCC(=O)N2CCN(Cc3ccccc3)C2=O)cc1,20.7% (inactive)
3,Cc1cccc(CN2CCN(Cc3ccc(Cl)c(F)c3)CC2=O)c1,6.7% (inactive)
4,N#Cc1ccc(CNc2cccc(Br)c2)c(F)c1,-12.4% (inactive)
5,Cc1nc2cc(OCc3cc(C(=O)N4CCN(C)C(c5ccccc5)C4)no3)ccc2s1 (configuration not stated),10.6% (inactive)
6,CSc1ccc(-c2csc(N)n2)cc1,8.66% (inactive)
7,COc1cc(OC)c(C2=CCN(C(=O)CC3CCCC3)CC2)c(OC)c1,5.97% (inactive)
8,Cc1ccc(CSc2nc(CC(=O)O)cs2)cc1,31.9% (inactive)
9,Cc1nc(-c2ccc(CCNC(=O)c3cc(F)cc(F)c3)s2)cs1,35.7% (inactive)
10,CC1CCc2nc(NC(=O)c3ccc([N+](=O)[O-])s3)sc2C1 (configuration not stated),102% (active)
11,Cn1cnnc1SCC(=O)Nc1ccc2c(c1)OC(F)(F)O2,16.7% (inactive)
12,CCCC1=NN(C(C)=O)C(C(=O)NCCCN2CCCCC2C)O1 (configuration not stated),-9.23% (inactive)
13,Oc1ccccc1C1CC(c2ccc3c(c2)OCO3)=NC(c2cccc(F)c2)N1 (configuration not stated),-19.4% (inactive)
14,O=c1c(-c2cccc(Br)c2)[n+]([O-])c2ccccc2n1O,5.77% (inactive)
15,CC1CCc2sc(C(=O)NCc3ccc4c(c3)OCO4)cc2C1 (configuration not stated),-11% (inactive)
16,O=C(Nc1ccc(-n2cccc2)cc1)C1=COC2=NC(=O)N(Cc3ccccc3)CCN12,84.6% (active)
17,COc1cccc(C2=NN(C(C)=O)C(C(=O)N(CC(C)C)CC(C)C)O2)c1 (configuration not stated),-4.2% (inactive)
18,O=c1c(-c2ccccc2)c1-c1ccccc1,86.5% (active)
19,Cc1nc(-n2nc(-c3ccco3)cc2NC(=O)CC(C)C)[nH]c(=O)c1C,101% (active)
20,Cc1ccc(Cl)c(OCCCOc2cccc3cccnc23)c1,71.6% (active)
21,CN(CCC#N)c1ccc(C=NNC(N)=S)cc1,29.2% (inactive)
22,Oc1ccc(-c2nc3c4cnn(-c5ccccc5Cl)c4ncn3n2)cc1,44.1% (inactive)
23,CC(NC(=O)c1cccs1)c1ccc(Cl)s1 (configuration not stated),-37.7% (inactive)
24,Cc1cc(NC(=O)COC(=O)c2ccoc2)ccc1Br,68.6% (active)
25,CNc1cnc(-c2ccc(O)cc2C)cn1,9.26% (inactive)
26,CN(C)c1c(Cl)cccc1NC(=O)c1cc(C2CC2)[nH]n1,19.5% (inactive)

row,Structure (SMILES),inhibition
1,Cc1cc(=O)[nH]c(-n2nc(C3CC3)cc2NC(=O)c2ccccc2C(F)(F)F)n1,99.9% (active)
2,O=C(Cc1cc(-c2ccc3c(c2)OCO3)on1)NCc1cccs1,90.9% (active)
3,CCOC(=O)c1ccc(NC(=O)N2CCN(C(=O)c3cc4ccoc4n3Cc3cccc(OC)c3)CC2C)cc1 (configuration not stated),85.9% (active)
4,CCCc1cc(=O)n2[nH]c(C)c(-c3ccccc3)c2n1,78.8% (active) and -6.08% (inactive)
5,NC(=O)c1ccccc1OCc1csc(COc2ccc(F)cc2)n1,15.8% (inactive)
6,CC(NC(=O)COc1ccccc1F)C1CC2CCC1C2 (configuration not stated),95.6% (active)
7,C=C(NC(=O)C(=C)NC(=O)c1csc(C2=NC3c4csc(n4)C4NC(=O)c5csc(n5)C(C(C)(O)C(C)O)NC(=O)C5CSC(=N5)C(=CC)NC(=O)C(C(C)O)NC(=O)c5csc(n5)C3(CC2)NC(=O)C(C)NC(=O)C(=C)NC(=O)C(C)NC(=O)C(C(C)CC)NC2C=Cc3c(C(C)O)cc(nc3C2O)C(=O)OC4C)n1)C(N)=O (configuration not stated),95.4% (active)
8,Clc1cccc(CSc2nnc(-c3ccc4c(c3)OCO4)o2)c1,41.6% (inactive)
9,Cc1cc(Nc2cccc(=O)[nH]2)n(-c2ccc(Cl)c(Cl)c2)n1,49.9% (inactive)
10,O=C(Nc1ccc(Oc2ccccc2)nc1)C1CCN(C(=O)[C@@H]2C[C@@H]3C=C[C@H]2C3)CC1,56.1% (active)
11,CC(C)Oc1ccc(C(=O)NCc2cccs2)cc1,34.9% (inactive)
12,NCCOc1ccc(C23CC4CC(CC(C4)C2)C3)cc1,-5.79% (inactive)
13,C=CCC(=O)N1CCC(C(=O)Nc2ccc(-c3cccc(C)c3)cc2)CC1,91.9% (active)
14,O=c1ccc(-c2ccc(Cl)cc2)nn1Cc1ccccc1F,70.5% (active)
15,CCCc1cc(=O)[nH]c(-n2nc(C)cc2NC(=O)c2cc(OCC)c(OCC)c(OCC)c2)n1,100% (active)
16,CCCCC(CC)CNS(=O)(=O)c1cccc(F)c1 (configuration not stated),45.9% (inactive)
17,O=[N+]([O-])c1ccccc1NN=C1CCCCc2ccccc21,5.1% (inactive)
18,c1ccc2sc(CSc3ncnc4sccc34)nc2c1,35% (inactive)
19,CN=c1scc(-c2cccc(Br)c2)n1N=Cc1ccccc1F,-6.53% (inactive)
20,Clc1ccc(-c2cnnc(N3CCC(c4ccncc4)CC3)n2)cc1,21.9% (inactive)
21,O=C(Cc1cccc(Cl)c1)N1CCOC(COc2ccc3c(c2)CCCC3)C1 (configuration not stated),44% (inactive)
22,Cc1cc2c(cc1C)C(=O)C(N1CCOCC1)=C(c1ccccc1)C2=O,40.4% (inactive)
23,COc1cccc(OCCCOc2ccc([N+](=O)[O-])cc2)c1,27.9% (inactive)
24,c1csc(-c2noc(CN3CCCC(c4nc5ccccc5o4)C3)n2)c1 (configuration not stated),inactive
